Laboratory results taken from PubChem BioAssay (Tox21).
Active and inactive are the calls of the source. Where a call stands in place of a potency, no number is given. Calls follow the shape of the full dose curve.

target: Gonadotropin-releasing hormone receptor (Homo sapiens) (UniProt P30968); test: Human gonadotropin-releasing hormone receptor (GnRHR) small molecule agonists, calcium flux assay in GnRHR-HEK293 cells (AID 1920063); conditions: calcium flux fluorescence, agonist mode; series mostly up to 57.6 µM; also: nearly all actives have a fitted effect of over 35% in size
Sequence (P30968 whole entry, looked up): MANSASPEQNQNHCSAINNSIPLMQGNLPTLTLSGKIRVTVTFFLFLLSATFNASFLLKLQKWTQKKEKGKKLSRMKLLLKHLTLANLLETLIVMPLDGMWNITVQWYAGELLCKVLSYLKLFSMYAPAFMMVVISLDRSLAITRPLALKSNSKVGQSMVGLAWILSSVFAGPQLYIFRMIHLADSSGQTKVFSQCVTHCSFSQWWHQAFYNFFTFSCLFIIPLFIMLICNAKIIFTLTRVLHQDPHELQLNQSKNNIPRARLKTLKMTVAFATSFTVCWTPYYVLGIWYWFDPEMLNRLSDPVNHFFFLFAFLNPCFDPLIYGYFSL
Text: National Center for Advancing Translational Sciences [NCATS]
Division of Preclinical Innovation [DPI]
U.S. Environmental Protection Agency [EPA]
National Institutes of Environmental Health Sciences [NIEHS]
National Toxicology Program [NTP]
U.S. Food and Drug Administration [FDA]
Gonadotropin-releasing hormone receptor (GnRHR) is a G-protein-coupled receptor (GPCR) and acts (through phospholipase C) to increase intracellular inositol trisphosphate and then release intracellular calcium stores. Cell-based GnRHR-Hek293 calcium influx assay is using HEK293 cells that have been genetically engineered to express the human GnRHR, which activity can be measured by calcium signaling. A compound/drug can activate (agonist) GnRHR that can be monitored by levels of intracellular calcium.
GnRHR-HEK293 cells developed by Codex Corp contain human GnRHR reporter gene, which was stably integrated into HEK 293 cells. The compound activation can be detected by fluorescence intensity via calcium flux assay. This cell line has been used to screen the Tox21 10K compound library to identify GnRHR agonists.
GnRHR-Hek293 cells were dispensed at 1500cells/4uL/well in 1536-well black wall/clear bottom plates using a multidrop dispenser. After the assay plates were incubated at a 37 C/5% CO2 incubator for 18 hours, 4 uL of Calcium Dye Solution was added to each well. The plates were incubated at 37 C for 1 hour. For agonist mode, 23 nL of compounds dissolved in DMSO, positive controls or DMSO only was transferred to the assay plate by a pin tool station. The fluorescence intensity in the plates was measured using FDSS 7000EX kinetic plate reader with a filter set of Ex/Em=480/540 for 3 min at 1 sec intervals. Each test compound was measured at 15 concentrations and in triplicates.
Potency is read from the fitted curve at half-maximal effect.

Row | SMILES | Potency
1 | NC(=O)Nc1ccccc1 | inactive
2 | CC(=O)/C=C/c1ccco1 | inactive
3 | C=CCCCCCCCCCCCC | inactive
4 | CCN(CC)c1ccc(C=O)c(O)c1 | inactive
5 | Nc1c(Br)cc([N+](=O)[O-])cc1Br | inactive
6 | N[C@@H](Cc1c[nH]c2ccc(O)cc12)C(=O)O | inactive
7 | CC/C=C\C/C=C\C/C=C\CCCCCCCC(=O)O | inactive
8 | Nc1cc(=O)[nH]c(N)n1 | inactive
9 | Cc1ccc(C)o1 | inactive
10 | O=C1OC(=O)C2CC=CCC12 (stereo not given) | inactive
11 | COc1cccc2c1C(=O)c1c(O)c3c(c(O)c1C2=O)C[C@@](O)(C(C)=O)C[C@@H]3O[C@H]1C[C@H](N)[C@H](O)[C@H](C)O1 | 34.9 µM (active)
12 | CC(C)(C)c1cc(C(C)(C)C)c(O)c(C(C)(C)C)c1 | inactive
13 | Cc1ccc(C(=O)Nc2ccc(S(=O)(=O)O)c3cc(S(=O)(=O)O)cc(S(=O)(=O)O)c23)cc1NC(=O)c1cccc(NC(=O)Nc2cccc(C(=O)Nc3cc(C(=O)Nc4ccc(S(=O)(=O)O)c5cc(S(=O)(=O)O)cc(S(=O)(=O)O)c45)ccc3C)c2)c1 | inactive
14 | Cc1ccc(C)cc1 | inactive
15 | CCCCCCCC(=O)[O-].CCCCCCCC(=O)[O-].[Zn+2] | inactive
16 | Clc1ccccc1-c1nc(-c2ccncc2)no1 | inactive
17 | O=C(C(=O)c1ccco1)c1ccco1 | inactive
18 | CC(C)(CCC(=O)O)C(=O)O | inactive
19 | C=CCCC | inactive
20 | CC(C)CC(O)CC(C)C | inactive

Row | SMILES | Potency
21 | NS(=O)(=O)c1cc2c(cc1Cl)NC(C1CC3C=CC1C3)NS2(=O)=O (stereo not given) | inactive
22 | CC(C)(CO)[C@@H](O)C(=O)NCCC(=O)O | inactive
23 | CCCCCC(C)=O | inactive
24 | N#[N+]c1ccc2c(S(=O)(=O)[O-])cccc2c1O | inactive
25 | CCN(CC)c1ccc(C(=O)c2ccccc2C(=O)O)c(O)c1 | inactive
26 | CCCCc1ccc(Cl)cc1 | inactive
27 | CCCCCCCCCC/C=C/C#N | inactive
28 | Nc1ccc(Cl)c(N)c1 | inactive
29 | Nc1ccc(Oc2ccc(Cl)cc2)cc1 | inactive
30 | Cc1ccc(Nc2ccc(O)c3c2C(=O)c2ccccc2C3=O)cc1 | inactive
31 | O=C(O)CNc1ccccc1 | inactive
32 | C=CCCC(=O)/C=C/C1C(C)=CCCC1(C)C (stereo not given) | inactive
33 | CN/C(=C\[N+](=O)[O-])NCCSCc1ccc(CN(C)C)o1 | inactive
34 | CNCCO | inactive
35 | CCCCCCCC(=O)N(C)C | inactive
36 | Fc1c(F)c(F)c(Br)c(F)c1F | inactive
37 | CC(C)=CCC/C(C)=C/C#N | inactive
38 | NC(=O)c1cccc([N+](=O)[O-])c1 | inactive
39 | O=c1[nH]c(=O)n([C@H]2CCCO2)cc1F | inactive
40 | NC(=O)Cc1cccc(C(=O)c2ccccc2)c1N | inactive
